Test results taken from PubChem BioAssay (NCATS).
Records with an inconclusive call do not appear. The source made the active and inactive calls. Calls come from the whole dose curve.

What follows are compounds tested against Peroxisome proliferator-activated receptor delta (Homo sapiens) (UniProt Q03181) (assay: qHTS assay for small molecule agonists of peroxisome proliferator-activated receptor delta signaling (AID 588534)). Settings: HEK293T PPARdelta-UAS-bla, beta-lactamase ratio, 18 h; series mostly up to 76.7 µM.
Method in brief: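 Agonist-mode beta-lactamase reporter readout (CCF4 dye, 2 h at RT) after 18 h at 37 °C exposure to a titration; Hill-equation fitting gave EC50 and maximal response.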

Sequence of Peroxisome proliferator-activated receptor delta (Homo sapiens) (Q03181 whole entry, looked up): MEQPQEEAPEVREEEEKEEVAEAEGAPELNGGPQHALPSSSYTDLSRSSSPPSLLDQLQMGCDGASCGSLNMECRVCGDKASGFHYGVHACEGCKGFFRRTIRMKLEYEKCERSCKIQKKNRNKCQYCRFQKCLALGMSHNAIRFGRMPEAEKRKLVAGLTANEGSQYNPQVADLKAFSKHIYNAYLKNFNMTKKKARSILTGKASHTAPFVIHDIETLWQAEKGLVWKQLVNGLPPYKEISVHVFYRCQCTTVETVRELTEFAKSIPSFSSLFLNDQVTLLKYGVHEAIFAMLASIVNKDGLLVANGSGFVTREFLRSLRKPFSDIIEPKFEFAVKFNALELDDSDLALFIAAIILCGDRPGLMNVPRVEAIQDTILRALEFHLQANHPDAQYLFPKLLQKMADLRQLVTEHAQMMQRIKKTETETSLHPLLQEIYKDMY

SMILES	outcome
CC1CCCO1 (centres undefined)	inactive
CCCCCc1ccc(N)cc1	inactive
CCCCNCC	inactive
Cn1sccc1=O	inactive
CC(/C=C/C=C(C)/C=C/C(=O)O)=C\C=C\C=C(C)\C=C\C=C(C)\C=C\C(=O)O	inactive
C=Cc1ccccn1	inactive
CCCCOCCOCCOCCO	inactive
c1c[nH]cn1	inactive
O=C(O)CNC(=O)c1ccc(CO)o1	inactive
CC(C)C(C)C	inactive
C=C(C)C(=O)OCCC[Si](OC)(OC)OC	inactive
CC(=O)c1ccc([N+](=O)[O-])cc1	inactive
c1ccc(OCCOc2ccccc2)cc1	inactive
CCOC(=O)C1OC1c1ccccc1 (centres undefined)	inactive
CCN(CC)c1cccc(O)c1	inactive
C=C(C)C(=O)OCCOC(=O)C(=C)C	inactive
OCCC(F)(F)C(F)(F)C(F)(F)C(F)(F)C(F)(F)C(F)(F)C(F)(F)C(F)(F)F	inactive
COCCOCCOCCO	inactive
CCN(Cc1ccccc1)c1ccccc1	inactive
Cc1cc(-c2ccc(N=Nc3cc(S(=O)(=O)O)c4ccccc4c3N)c(C)c2)ccc1N=Nc1cc(S(=O)(=O)O)c2ccccc2c1N	inactive
Cc1cc(C(=O)O)ccc1[N+](=O)[O-]	inactive
O=C(O)c1cccc([N+](=O)[O-])c1	inactive
O=C(O)c1cccc(Cl)c1Cl	inactive
CCCC(=O)OC(=O)CCC	inactive
Cc1ccc(S(=O)(=O)NCl)cc1	inactive
CC(=O)OC(C)(C)C1CC=C(C)CC1 (centres undefined)	inactive
CCOCCOCCOCC	inactive
O=[N+]([O-])C(CO)(CO)CO	inactive
CN(C)c1cccc(O)c1	inactive
